# Measured values reported in PubChem BioAssay.
# Where “and” joins values, the source holds several entries; their conditions need not be identical. Equal entries are not always repeated. Calls of active or inactive are those of the source.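 Rule for the calls, unless noted: active = compounds whose cell count with miR-34 switched on is under 0.7 times the count with it off; inactive = the rest.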
# Key:
# [1] = system: Aerobactin synthetase IucA (Klebsiella pneumoniae); test: IucA aerobactin synthetase inhibitors, biochemical, Tocris library, absorbance (AID 1345561; call rule not given here;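 note: 100% = enzyme without compound and 0% = no enzyme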); details: purified IucA enzyme assay, absorbance (OD) read-out; stronger effect = lower value;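 tested at 8 µM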
# [2] = sensitizers of A549 cells to miR-34 induction, primary screen, imaging, A549 dox-inducible miR-34, nuclei and caspase counts (AID 1347080); details: A549 miR-34 inducible, Hoechst nuclei count, 48 h
# [3] = viability rescue of complex I mutant cybrids, primary screen, cell-based, galactose medium, ATP luminescence (AID 1645843;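 active = z-score of at least 1.8 in each of two replicates, scored against plate mean and spread of sample wells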;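 note: positive z means more ATP and so rescue of galactose-driven cybrid death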); details: complex I mutant cybrid cells, 72 h, stronger effect = higher value
# [4] = stronger effect = lower value, cell number ratio, induced over uninduced
# [5] = measured here: relative caspase fold change +Dox/-Dox
# [6] = measured here: total cells with miR-34 induction, stronger effect = lower value
# [7] = measured here: total cells without miR-34 induction
SMILES,remaining activity [1],"fold change [2, 4]","fold change [2, 5]","cell count [2, 6]","cell count [2, 7]",z-score [3]
NCCCCCCCCCCNS(=O)(=O)c1cccc2c(Cl)cccc12,98.7% (inactive),0.827 (inactive),0.835,5900,7130,-1.11 (inactive)
Cc1ccc2c(=O)c3ccccc3n(CCCN)c2c1C,96.6% (inactive),1.17 (inactive),1.36,2370,2020,-0.58 (inactive)
COc1ccc(NC(=O)c2ccc(-c3ccc(-c4noc(C)n4)cc3C)cc2)cc1OCCN(C)C,128% (inactive),1.2 (inactive),1.18,1160,962,-0.765 (inactive)
COc1cc(/C=C/c2ccc(OC)cc2OC)cc(OC)c1,117% (inactive),0.956 (inactive) and 0.973 (inactive),1.53 and 0.719,1820 and 3000,1910 and 3090,-0.41 (inactive)
O=C(Nc1cccc2cccnc12)c1ccc(N2C(=O)[C@@H]3[C@H](C2=O)[C@@H]2C=C[C@H]3C2)cc1,115% (inactive),1 (inactive),0.754,6560,6550,-0.025 (inactive)
CC1(C)CC(=O)C(C2C3=C(CC(C)(C)CC3=O)Oc3ccccc32)C(=O)C1 (stereo not given),120% (inactive),0.884 (inactive),0.511,9160,10400,-0.35 (inactive)
COC(=O)c1ccccc1NC(=O)c1ccc(F)cc1,99.3% (inactive),0.965 (inactive),0.872,7260,7520,0.635 (inactive)
COc1ccccc1N1CCN(CCN2C(=O)c3ccccc3C(C)(C)C2=O)CC1,124% (inactive),1.04 (inactive),1.01,7580,7320,-0.455 (inactive)
CCCCCCCCC(=O)NCc1cc(OC)c(O)cc1I,120% (inactive),0.949 (inactive),0.652,8140,8580,-0.615 (inactive)
CC[C@@H]1Cn2c(c3nc(-c4ccccc4)nc-3n(C)c2=O)N1,108% (inactive),0.901 (inactive),1.44,7600,8440,-0.165 (inactive)
COC(=O)c1sccc1S(=O)(=O)Nc1ccc(Nc2ccccc2)cc1OC,87.9% (inactive),0.862 (inactive),1.31,6450,7480,-0.495 (inactive)
Cc1cc(C)c(N(Cc2ccccc2)S(=O)(=O)c2ccc(OCCNC(=O)c3cc4ccccc4o3)cc2)c(C(=O)NO)c1,101% (inactive),0.895 (inactive),0.617,2050,2290,-0.695 (inactive)
CC(=O)N1CCN(C)CC1,118% (inactive),0.971 (inactive),0.837,8470,8720,0.29 (inactive)
CCc1cc(C2NNC(C)C2c2ccc3c(c2)OCCO3)c(O)cc1O (stereo not given),92.2% (inactive),1.01 (inactive),1.27,4520,4490,0.625 (inactive)
Cc1cc(C)cc(C(=O)N(C)[C@H](Cc2ccc(-c3ccccc3)cc2)C(=O)N[C@@H](Cc2c[nH]c3ccccc23)C(=O)O)c1,125% (inactive),0.884 (inactive),0.967,8970,10100,7.92 (active)
COc1cc([C@@H]2c3cc4c(cc3C(OC3OC5COC(C)OC5C(O)C3O)C3COC(=O)[C@@H]32)OCO4)cc(OC)c1O (stereo not given in full),116% (inactive),1.07 (inactive),0.575,4900,4590,-0.765 (inactive)
CC(C)NCC(O)COc1ccccc1-n1cccc1 (stereo not given),99.6% (inactive),0.968 (inactive),0.992,8690,8980,-0.43 (inactive)
N[C@@H](C(=O)O)c1ccc(O)c(C(=O)O)c1,100% (inactive),0.932 (inactive),0.807,8680,9320,-0.18 (inactive)
COc1ccc(CN2C(=O)C(=O)c3cc(OC(F)(F)F)ccc32)cc1,114% (inactive),0.793 (inactive),1.39,1960,2480,-1.04 (inactive)
O=C(NCCCN1CCCCCC1)C(c1ccccc1)C1CCCCC1 (stereo not given),115% (inactive),0.949 (inactive),0.832,8370,8820,-0.905 (inactive)
COC(=O)C1=C(C)NC(C)=C(C(=O)NCCCN2CCC(c3ccccc3)(c3ccccc3)CC2)C1c1ccc([N+](=O)[O-])cc1 (stereo not given),98% (inactive),0.668 (active),1.88,294,441,-0.7 (inactive)
O=C1NN(C(=O)Nc2ccc(Br)cc2)[C@@H](c2ccccc2)[C@@H]1c1ccccc1,127% (inactive),0.887 (inactive),0.737,9100,10300,0.225 (inactive)
COc1oc(=O)c2cc(N)ccc2c1Cl,95.9% (inactive),0.989 (inactive),1.44,8640,8740,-0.37 (inactive)
COCCNC(=O)COc1ccc(OCCNC[C@@H](O)COc2ccccc2)cc1,95.4% (inactive),0.88 (inactive),0.916,8400,9540,0.13 (inactive)
COc1ccc([C@H]2CNC(=O)C2)cc1OC1CCCC1,113% (inactive),0.966 (inactive),0.702,9600,9950,-0.255 (inactive)

SMILES,remaining activity [1],"fold change [2, 4]","fold change [2, 5]","cell count [2, 6]","cell count [2, 7]",z-score [3]
N[C@@H](Cc1cc(-c2ccc(Cl)cc2Cl)cc(CP(=O)(O)O)c1O)C(=O)O,115% (inactive),0.913 (inactive),0.553,8540,9350,0.635 (inactive)
C[C@H](NC[C@H](O)CP(=O)(O)Cc1ccccc1)c1ccc(Cl)c(Cl)c1,111% (inactive),0.949 (inactive),1.04,8740,9210,0.06 (inactive)
O=C(NCCN1CCCCC1)c1ccc(I)cc1,103% (inactive),0.954 (inactive),0.747,9320,9760,0.155 (inactive)
COc1ccc(Nc2ncnc3ccc(OC)cc23)cc1,108% (inactive),0.902 (inactive),1.09,6910,7660,-0.345 (inactive)
O=C1c2ccccc2C(Cc2ccncc2)(Cc2ccncc2)c2ccccc21,107% (inactive),0.992 (inactive),1.04,7700,7770,-0.13 (inactive)
CCc1cc2c(c(CC)n1)CCC(=O)N2Cc1ccc(-c2ccccc2-c2nn[nH]n2)cc1,89.1% (inactive),0.902 (inactive),0.831,8410,9320,1.93 (inactive)
Cc1ccccc1N=C(N)Nc1ccccc1C,93.4% (inactive),0.944 (inactive),0.72,8710,9220,-0.035 (inactive)
CN(N=O)C(=O)N[C@H]1C(O)O[C@H](CO)[C@@H](O)[C@@H]1O (stereo not given in full),111% (inactive),0.958 (inactive),0.621,8770,9160,-0.2 (inactive)
CC(=O)N(OCc1ccccc1)[C@@H]1c2cc(C#N)ccc2OC(C)(C)[C@H]1O,105% (inactive),0.887 (inactive),0.973,8320,9380,0.705 (inactive)
COc1cc(C[C@H]2C(=O)OC[C@@H]2Cc2ccc(OC)c(OC)c2)ccc1O,104% (inactive),0.937 (inactive),0.733,4240,4530,-0.76 (inactive)
COc1ccc(NS(=O)(=O)c2ccc(I)cc2)cc1N1CCN(C)CC1,112% (inactive),0.956 (inactive),0.589,6570,6870,-0.545 (inactive)
O=C(NCCCCN1CCN(c2cccc(Cl)c2Cl)CC1)c1ccc2c(c1)Cc1ccccc1-2,111% (inactive),0.929 (inactive),1.33,8390,9030,-0.17 (inactive)
CCCOc1ccc(Br)cc1-c1cc(-c2ccc(Cl)cc2)[nH]c1-c1ccncc1,102% (inactive),0.969 (inactive),1.19,8200,8460,0.1 (inactive)
NC(=NC1C2CC3CC(C2)CC1C3)Nc1ccc(I)cc1 (stereo not given),126% (inactive),1.12 (inactive),0.649,2830,2540,-0.39 (inactive)
Nc1nc2c(ccc3ccccc32)s1,121% (inactive),0.908 (inactive),1.66,8670,9550,0.415 (inactive)
N=C(CC(O)COc1ccccc1-c1ccccc1)N1CCCCC1 (stereo not given),113% (inactive),0.933 (inactive),0.891,6170,6610,-0.28 (inactive)
NC(Cn1ccc(=O)n(Cc2ccccc2C(=O)O)c1=O)C(=O)O (stereo not given),98.2% (inactive),0.925 (inactive),1.4,8950,9680,0.13 (inactive)
COc1cc(N)c(Cl)cc1C(=O)OCCCN1CCCCC1,102% (inactive),0.975 (inactive),0.823,9460,9700,0.255 (inactive)
C[C@@]1(O)[C@H](O)[C@@H](CO)O[C@H]1n1cnc2c(NC3CCCC3)nc(Cl)nc21,118% (inactive),1.01 (inactive),1.12,7690,7600,0.755 (inactive)
Cc1cc(Cn2cnc3c2C[C@@H](C(=O)O)N(C(=O)C(c2ccccc2)c2ccccc2)C3)ccc1N(C)C,122% (inactive),0.877 (inactive),0.611,8880,10100,0.245 (inactive)
COC(=O)/C=C/c1cccc(N(Cc2ccc(-c3ccc(N(C)C)cc3)cc2)C(=O)C2CCCCC2)c1,97.3% (inactive),0.926 (inactive),1.8,7630,8240,0.225 (inactive)
CC1(C)CCC(C)(C)c2cc(C3(c4ccc(C(=O)O)cc4)OCCO3)ccc21,106% (inactive),0.895 (inactive),2.19,8580,9580,0.95 (inactive)
O[C@H](CNC[C@@H](O)[C@H]1CCc2cc(F)ccc2O1)[C@@H]1CCc2cc(F)ccc2O1,101% (inactive),1.03 (inactive),0.967,3230,3140,-0.5 (inactive)
CC(=Nc1ccccc1N)c1c(C)cc(=O)n(O)c1O,117% (inactive),1.16 (inactive),0.955,3450,2970,-0.105 (inactive)
COc1cc2c(cc1OC)C(c1ccc(N)cc1)=NNC(=O)C2,103% (inactive),1.07 (inactive),0.53,4030,3760,0.045 (inactive)
